Tau ThT inhib: tau fibrillization inhibition (ThT binding). P10636. Potency, µM (top dose mostly 57.4 µM), most hits filed as inhibitors. recombinant tau K18 P301L, heparin-induced fibrillization, ThT fluorescence. 2.1% of 270,000 active; further: nearly all actives have a fitted effect of over 55% in size
Target sequence (P10636 561-689 P618L limits assumed): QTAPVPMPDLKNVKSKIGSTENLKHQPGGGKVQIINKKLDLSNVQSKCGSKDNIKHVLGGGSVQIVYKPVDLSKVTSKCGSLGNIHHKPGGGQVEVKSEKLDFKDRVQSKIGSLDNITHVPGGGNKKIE
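Fibril formation assay: tau K18 P301L at 15 uM with trace Alexa 594 label, heparin inducer 20 uM, pH 7 sodium acetate buffer, 37 C for 6 hr; endpoint ThT signal.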
Tau fluor cs: counter-screen for tau fibril formation inhibitors. tau K18 P301L Alexa594 fluorescence, heparin fibrillization. Potency, µM (highest dose often 57.7 µM). 0.93% of 280,000 active. AID 1463; further: nearly all actives have a fitted effect of over 55% in size
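Human tau K18 P301L (15 uM unlabeled, 0.24 uM Alexa 594-labeled) in 100 mM sodium acetate pH 7 with 20 uM heparin, 6 hr at 37 C. ThT 30 uM added, 1 hr ambient; Alexa 594 FP and total fluorescence read at 555/632 nm.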
TexasRed fluor: counter-screen for TRb-SRC2 inhibitors: fluorescence interference. TRb/SRC2 Texas Red total fluorescence interference. Potency, µM (series often up to 106 µM). 0.29% of 280,000 active. AID 1479; active means well fitted curve in either direction with a large enough effect; inconclusive means small, poorly fitted or top-dose-only effect
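Human TRb ligand-binding domain at 0.6 uM with 20 nM Texas Red SRC2 peptide in Tris buffer containing 1 uM T3 and 5% DMSO, incubated with compound 5 h at ambient temperature. Total fluorescence (555/632 nm) calculated as parallel + 2 × perpendicular.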
RGS12 GoLoco inh: inhibitors of human Gai1-RGS12 GoLoco interaction (red fluorophore); P63096; 0.44% of 230,000 active; Potency, µM (top dose mostly 61.6 µM), hits mostly inhibitors; AID 880; Gai1:RGS12 GoLoco peptide FP, rhodamine, 10 min; active means well fitted inhibition curve with a large enough effect, not every such curve was filed as active; inactive means no such curve, though single readings can be large or run the other way; further: nearly all actives have a fitted effect of over 30% in size
TRb SRC2 PPI: disrupts binding of human TR beta to SRC2; P10828; TRbeta-SRC2 peptide binding, fluorescence polarization; receptor liganded with 1 µM T3; Potency, µM (series often up to 106 µM), actives largely listed as inhibitors; 0.065% of 280,000 active; AID 1469; further: nearly all actives have a fitted effect of over 50% in size
Target sequence (P10828 whole entry, looked up): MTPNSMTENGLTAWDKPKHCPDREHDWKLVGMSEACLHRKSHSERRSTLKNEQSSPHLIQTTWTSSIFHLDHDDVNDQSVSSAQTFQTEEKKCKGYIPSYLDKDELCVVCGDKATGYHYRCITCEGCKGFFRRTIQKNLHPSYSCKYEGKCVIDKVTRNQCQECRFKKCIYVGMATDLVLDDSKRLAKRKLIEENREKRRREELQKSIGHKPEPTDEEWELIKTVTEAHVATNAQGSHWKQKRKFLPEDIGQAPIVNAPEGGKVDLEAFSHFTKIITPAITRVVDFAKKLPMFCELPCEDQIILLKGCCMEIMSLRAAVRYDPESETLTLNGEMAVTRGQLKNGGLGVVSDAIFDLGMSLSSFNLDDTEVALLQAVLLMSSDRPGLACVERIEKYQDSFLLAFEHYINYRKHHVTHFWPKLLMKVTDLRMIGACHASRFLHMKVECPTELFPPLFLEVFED
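Polarization signal, normalized between peptide-alone and full complex controls, measured compound effects on T3-liganded human TRb LBD (0.6 uM) binding 20 nM Texas Red SRC2 peptide after 5 hr.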
Tau FP inhib: inhibitors of human tau fibril formation | Potency, µM (series often up to 57.7 µM), hits mostly inhibitors | AID 1468 | P10636 | 0.39% of 280,000 active | K18 P301L tau heparin fibrillization, Alexa594 FP, 6 h; further: nearly all actives have a fitted effect of over 55% in size
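K18 P301L tau (15 uM unlabeled/0.24 uM Alexa 594-labeled, final) + compound + heparin 20 uM final; 100 mM NaOAc pH 7; 6 hr 37 C; ThT 30 uM final added, 1 hr RT; FP ex 555/em 632 nm.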
Numbers stand for hits; i = inactive; ? = inconclusive; nt = not tested or not shown; ! = a repeat was not active; [ ] = another dose, or the depositor's remark. Most compounds without a hit are left out; they make up all but 3.2% or so of the library. Unless noted, the call rests on the fitted dose curve; in most records, active means well fitted curve in the direction sought with a large enough effect; inconclusive means small, poorly fitted or top-dose-only effect, or another doubt; inactive means no such curve, though single readings can be large; an effect the other way counts as inactive or inconclusive.

SMILES | Tau ThT inhib | Tau fluor cs | TexasRed fluor | RGS12 GoLoco inh | TRb SRC2 PPI | Tau FP inhib
COc1cc(OC)nc(NC(=O)NS(=O)(=O)c2ncccc2C(F)(F)F)n1 | nt | nt | i | nt | i | nt
CC1(C)CON(Cc2ccccc2Cl)C1=O | nt | nt | i | nt | i | nt
CN1c2ccc([N+](=O)[O-])cc2CC2(C(=O)NC(=O)N(c3ccccc3)C2=O)C1c1ccccc1 (stereo not drawn) | ? | i | i | i | i | i
COC1=CC23CCCN2CCc2cc4c(cc2C3C1O)OCO4 (stereo not drawn) | 35.5µM | ? | i | i | i | ?
C[N+]1(C)C2CCC1CC(OC(=O)c1ccccc1)C2 (stereo not drawn) | nt | i | i | 4µM | i | i
O=c1[nH]c(O)c(N=Nc2ccc3c(c2)OCCO3)c(=O)[nH]1 | 5.62µM | i | i | i | i | i
COc1cccc(N=Nc2c(O)[nH]c(=S)[nH]c2=O)c1 | 7.1µM | i | i | i | i | i
COC[C@H]1OC(=O)c2coc3c2[C@@]1(C)C1=C(C3=O)C2CCC(=O)[C@@]2(C)C[C@H]1OC(C)=O (stereo partly drawn) | 17.8µM! | ? | 44.7µM![fluorescent] | i | 35.5µM | ?
O=C(OCC(=O)c1ccc([N+](=O)[O-])cc1)/C(=C/c1ccc(Cl)cc1)NC(=O)c1ccccc1 | 28µM | i | i | i | i | ?
CC1(C)C2C[C@@H](O)[C@]3(C)C(CC[C@@]4(C)[C@H](c5ccoc5)C[C@H]5O[C@]543)[C@@]2(C)[C@@H](O)C[C@H]1O (stereo partly drawn) | i | i | i | i | i | i
Cc1cccc(N=Cc2c(O)n(-c3ccccc3C)c(=O)[nH]c2=O)c1 | i | i | i | i | i | i
O=C(O)c1ccccc1N=Nc1c(O)[nH]c(=O)[nH]c1=O | i | i | i | i | i | i
COc1ccc2c(c1)NP(=S)(Oc1ccccc1)N2 (stereo not drawn) | 8.9µM | ? | i | i | i | ?
N#CC(C#N)=NNc1ccc(S(=O)(=O)N2CCCC2)cc1 | 18µM | i | i | i | i | i
NS(=O)(=O)c1ccc(N=Nc2c(O)[nH]c(=S)[nH]c2=O)cc1 | 5.6µM | i | i | i | i | i
CCCCC(=O)N/N=C/c1c(O)n(C2CC2)c(=S)[nH]c1=O | ? | i | i | i | i | i
CCOP(=S)(NC(C)C)Oc1ccccc1C(=O)OC(C)C (stereo not drawn) | nt | nt | i | nt | i | nt
ClC1=C(Cl)C(Cl)(C2(Cl)C(Cl)=C(Cl)C(Cl)=C2Cl)C(Cl)=C1Cl | nt | nt | 32µM[quencher] | nt | ? | nt
CNC(=O)/C=C(\C)OP(=O)(OC)OC | nt | nt | i | nt | i | nt
CCOC1Oc2ccc(OS(C)(=O)=O)cc2C1(C)C (stereo not drawn) | nt | nt | i | nt | i | nt
C=C(C)CN(CC)c1c([N+](=O)[O-])cc(C(F)(F)F)cc1[N+](=O)[O-] | nt | nt | i | nt | i | nt
c1ccc(SSc2ccccc2)cc1 | 25µM | i | i | i | i | 13µM
CCc1c(C)nc(N)nc1N1N=C1SC(C(C)=O)C(C)=O | 18µM | i | i | i | i | ?
CC/C(=N\Nc1cccc2ccccc12)c1c(O)[nH]c(=O)[nH]c1=O | 28µM | ? | i | i | i | ?
CCC(C)c1ccc(O)cc1 (stereo not drawn) | nt | nt | i | nt | i | nt
SMILES | Tau ThT inhib | Tau fluor cs | TexasRed fluor | RGS12 GoLoco inh | TRb SRC2 PPI | Tau FP inhib
O=C(O)/C=C\c1ccc[c]([Sb])c1 | nt | nt | nt | i[14.2 µM] | nt | nt
CC(C1CC1)C(O)(Cn1cncn1)c1ccc(Cl)cc1 (stereo not drawn) | nt | nt | i | nt | i | nt
O=[N+]([O-])c1ccc(NCc2ccccc2)c2nonc12 | i | i | i | 3.2µM | i | i
C[N+]1(C)CCN(c2ccccc2)CC1 | i | i | i | 28µM! | i | i
CN1C(=O)C(Cc2cccc3ccccc23)C(=O)N(C)C1=O | 25.1µM | i | i | i | i | ?
CCC(C)(c1ccc(O)cc1)c1ccc(O)cc1 | nt | nt | i | nt | i | nt
C=CCc1cc(C=C2C(=O)N(C)C(=O)N(C)C2=O)cc(OCC)c1OCc1ccccc1 | 25µM | i | i | i | i | ?
Brc1ccc(Oc2ccccc2)cc1 | nt | nt | i | nt | i | nt
CNC(=O)Oc1ccc(-c2cn3cc(Cl)ccc3n2)cc1 | i | i | i | i | i | i
CC(C)OC(=O)Nc1cccc(Cl)c1 | i | i | i | i | i | i
C/C(=N\C(N)=O)N(C)Cc1ccc(Cl)nc1 | nt | nt | i | nt | i | nt
Cc1ccc2[nH]c(C)c(CCNC(=O)c3cc4cc([N+](=O)[O-])ccc4oc3=O)c2c1 | ? | ? | i | i | i | i
COC(=O)[C@@H]1[C@@H](C(=O)OC)C2(c3ccccc3-c3ccccc32)N(c2ccc(Cl)cc2)N1C#N | 25µM | i | i | i | i | ?
CCCN(CC)CC1COC2(CCC(C(C)(C)C)CC2)O1 (stereo not drawn) | nt | nt | i | nt | i | nt
Cc1ccccc1N1C(=O)NC(=O)/C(=C\c2cc(Br)c(N3CCOCC3)o2)C1=O | 15.8µM | i | i | i | i | ?
CCCCCCCCCCCCN(C)C | nt | nt | i | nt | i | nt
O=C(Nc1ccccc1)Nc1cnns1 | nt | nt | i | nt | i | nt
CCOP(=O)(OCC)SCSCC | nt | nt | i | nt | i | nt
CO[C@H]1[C@H](O)[C@H](O[C@@H]2[C@H](Oc3cccc4c(O)c5c(=O)oc6ccc(C)c7c(=O)oc(c34)c5c67)O[C@@H](C)[C@H](O)[C@H]2O)O[C@@H](C)[C@@H]1O | nt | nt | nt | i[14.2 µM] | nt | nt
N#CS.N=C=S.N=C=S.[Cu].[NH2-].[NH2-].[NH2-].[NH2-].c1ccc2ncccc2c1 | nt | nt | nt | i[14.2 µM] | nt | nt
COc1cc2c(cc1OC)-c1c(OC)c(OC)c(OC)c3ccnc(c13)C2=O | 10µM | i | i | i | i | i
O=C1NC(=O)C(=C/C=C/c2coc3ccc(Br)cc3c2=O)C(=O)N1 | 7.9µM | i | 25µM[fluorescent] | i | ? | ?
ClC1=C(Cl)C(Cl)=C(Cl)C1=C/C=C/c1ccccc1 | 11µM | 14µM[quencher] | i | i | i | ?
N#CC(C#N)=NNc1cccc(Cl)c1 | 4.5µM | ? | i | i | i | ?
CCOc1ccccc1N=C1SCCCN1C | i | i | i | 3.5µM | i | i
Cc1c2ccncc2c(C)c2c1[nH]c1ccccc12 | 11µM | ? | i | i | i | i
O=C1NC(=O)C(=Cc2ccc(-c3cc(Cl)ccc3[N+](=O)[O-])o2)C(=O)N1 | 7.9µM | i | i | i | i | i
O=C(Nc1ccccc1)Nc1ccnc(Cl)c1 | nt | nt | i | nt | i | nt
Nc1nc(=S)c2ncn([C@H]3O[C@@H](CO)[C@@H](O)[C@@H]3O)c2[nH]1 | nt | nt | i | i | i | nt
OC(c1ccc(Cl)cc1)(c1ccc(Cl)cc1)C(Cl)(Cl)Cl | nt | nt | i | i | i | nt
